# Assay results from publication PMC5540273 (PLoS ONE, 2017).
# Columns and labels:
# Details in all cases: concentration: 1 μM, replicates: in singlicate; n = 1
# PRKCI = tested on: PRKCI
# PRKCQ = tested on: PRKCQ
# PRKD1 = tested on: PRKD1
# PRKD2 = tested on: PRKD2
# PRKD3 = tested on: PRKD3
# PRKG1 = tested on: PRKG1
# PRKG2 = tested on: PRKG2
# PRKR = tested on: T1, PRKR
# T1 construct: gene EIF2AK2
# PRKX = tested on: PRKX
# PRP4 = tested on: PRP4
# PYK2 = tested on: T2, PYK2
# T2 construct: gene PTK2B
# QSK = tested on: QSK
# RAF1 = tested on: RAF1
# RET = tested on: RET
# RIOK1 = tested on: RIOK1
# RIOK2 = tested on: RIOK2
# RIOK3 = tested on: RIOK3
# RIPK1 = tested on: RIPK1
# RIPK2 = tested on: RIPK2
# RIPK4 = tested on: RIPK4
# 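Note: KINOMEscan kinase panel screen.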
SMILES,%Inh (PRKCI),%Inh (PRKCQ),%Inh (PRKD1),%Inh (PRKD2),%Inh (PRKD3),%Inh (PRKG1),%Inh (PRKG2),%Inh (PRKR),%Inh (PRKX),%Inh (PRP4),%Inh (PYK2),%Inh (QSK),%Inh (RAF1),%Inh (RET),%Inh (RIOK1),%Inh (RIOK2),%Inh (RIOK3),%Inh (RIPK1),%Inh (RIPK2),%Inh (RIPK4)
Fc1ccc(-c2ncn(CCCN3CCOCC3)c2-c2cccnc2)cc1 [SB-211743],23%,0%,0%,6%,0%,35%,0%,0%,0%,0%,0%,0%,9%,3%,17%,53%,0%,0%,0%,4%
c1ccc(-c2n[nH]cc2-c2ccnc3ccccc23)nc1 [GW271431],0%,0%,1%,14%,38%,0%,8%,0%,0%,5%,9%,0%,2%,0%,58%,11%,26%,20%,23%,2%
COc1ccc(COc2cc(-n3cnc4ccccc43)sc2C(N)=O)cc1 [GSK1024304],0%,32%,0%,24%,3%,0%,0%,0%,10%,11%,0%,0%,4%,26%,0%,80%,0%,4%,0%,0%
COc1cc2c(cc1OC[C@@H](O)CO)ncc1c3ccc(C#N)cc3[nH]c21,0%,0%,0%,0%,0%,0%,0%,0%,0%,9%,0%,8%,21%,52%,65%,0%,76%,0%,0%,0%
O=C(c1ccc(-c2cc(-c3c[nH]nc3-c3ccccn3)ccn2)cc1)N1CCOCC1 [GW812171],15%,0%,0%,17%,0%,10%,0%,20%,0%,0%,0%,0%,9%,0%,8%,0%,7%,0%,1%,2%
[2H]C([2H])(c1cccc(C(F)(F)F)c1C)n1ccn2c(=O)nc(N3CCOCC3)cc12 [GSK2336394],22%,9%,17%,4%,27%,0%,0%,0%,14%,18%,4%,0%,10%,14%,23%,6%,0%,0%,7%,5%
COc1ccc(Nc2ncc(C#N)c(Nc3ccccc3C(N)=O)n2)cc1N1CCN(C)CC1.Cl [GSK1558669],96.6%,96.5%,93.1%,89%,99%,76%,54%,87%,52%,79%,99.2%,94.7%,32%,99.9%,100%,98.7%,79%,74%,76%,98.9%
c1ccc(-c2cc(-c3c[nH]nc3-c3ccccn3)ccn2)cc1 [GW576604],23%,0%,67%,49%,50%,0%,0%,3%,0%,22%,0%,0%,4%,16%,37%,1%,25%,0%,94.6%,0%
Cc1nnc(-c2ccc(C)c(-c3ccc(C(=O)Nc4ccc(NS(C)(=O)=O)cc4)cc3)c2)o1 [GW702865],13%,0%,0%,0%,17%,7%,10%,8%,0%,56%,0%,0%,2%,45%,22%,0%,27%,36%,14%,0%
Cl.Nc1ncnc2occ(-c3ccc(NC(=O)Nc4cc(C(F)(F)F)ccc4F)cc3)c12 [SB-707548],25%,15%,0%,20%,29%,11%,7%,28%,9%,8%,19%,0%,78%,100%,0%,0%,22%,96%,42%,2%
CN1c2ccc(CNc3ccc(F)cc3)cc2-c2c(cnn2C)S1(=O)=O,0%,12%,17%,0%,0%,0%,0%,0%,0%,11%,0%,20%,0%,0%,18%,0%,14%,0%,2%,5%
COc1cc2c(cc1OCCN1CCN(C)CC1)ncc1c3ccc(C#N)cc3[nH]c21,22%,17%,0%,0%,10%,0%,13%,30%,19%,79%,2%,67%,0%,29%,93.1%,24%,85%,14%,49%,15%
Fc1ccc(-c2nn3c(OCC(F)(F)F)cccc3c2-c2ccncc2)cc1 [GW514784],25%,12%,27%,7%,0%,14%,7%,0%,3%,34%,1%,0%,8%,0%,39%,0%,5%,0%,43%,0%
Cc1c(Cn2c(C)nn3c(=O)cc(N4CCOC(C)C4)nc23)cccc1C(F)(F)F (stereo not drawn) [GSK2344444],0%,0%,0%,0%,22%,14%,0%,0%,3%,0%,0%,4%,0%,1%,27%,10%,0%,0%,0%,7%
Cn1ccc2ncnc(Oc3ccc(NC(=O)Nc4ccncc4)c(Cl)c3)c21,0%,0%,14%,0%,0%,3%,0%,0%,0%,14%,0%,0%,12%,1%,0%,0%,23%,0%,0%,0%
